# Hits are enriched below; roughly 1.1% of the tested compounds scored in any of these assays.
# OPRM1-OPRD1 inv = inverse agonists of MOR-DOR heterodimerization, primary screen, cell-based, luminescence | inhibition, % at 9.3 µM | hit rate 0.21% among 340,000 | Mu-type opioid receptor (Homo sapiens) + Delta-type opioid receptor (Homo sapiens), … | AID 504357, 2011 | cell-based MOR-DOR heterodimer luminescence, inverse agonism; in the data active = inhibition above about 22%, passing the limit was not always enough;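 note: 0% = cells with DMSO and 100% = wells without cells with DMSO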
# OPRM1-OPRD1 ag = agonists of OPRM1-OPRD1 heterodimerization, primary screen, cell-based, luminescence. AID 504326, 2011. hit rate 0.3% among 340,000. activation, % at 9.3 µM. cells. Mu-type opioid receptor (Homo sapiens) + Delta-type opioid receptor (Homo sapiens), …;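 note: 0% = vehicle-treated cells and 100% = reference agonist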
# HTR5A ag ctr = HTR5A agonists in luminescence cell assay, primary screen, counter-screen for OPRM1-OPRD1 heterodimer agonist project, full-deck HTS. 5-hydroxytryptamine receptor 5A (Homo sapiens), P47898. cell-based. activation, % at 9.3 µM. hit rate 0.61% among 340,000; in the data active = activation mostly above about 9.5%, no sharp cut-off; inactive = mostly below about 7.6%;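 note: 0% = cells with vehicle only and 100% = reference agonist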
# Target sequence (P47898 whole entry, looked up): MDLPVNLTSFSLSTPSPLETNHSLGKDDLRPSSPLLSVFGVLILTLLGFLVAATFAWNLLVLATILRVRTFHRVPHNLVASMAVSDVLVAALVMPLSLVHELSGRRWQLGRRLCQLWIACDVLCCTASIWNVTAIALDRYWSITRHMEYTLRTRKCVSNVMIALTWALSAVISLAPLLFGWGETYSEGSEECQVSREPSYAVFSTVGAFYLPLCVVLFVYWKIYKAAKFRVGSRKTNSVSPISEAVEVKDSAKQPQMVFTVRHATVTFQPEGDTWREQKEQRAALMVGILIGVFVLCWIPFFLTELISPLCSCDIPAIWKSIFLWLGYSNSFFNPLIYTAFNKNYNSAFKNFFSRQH
# HTR5A inv ctr = HTR5A inverse agonists in luminescence cell assay, primary screen, counter-screen for OPRM1-OPRD1 heterodimer inverse agonist project, full-deck HTS. HTR5A cell line, inverse agonism. inhibition, % at 9.3 µM. hit rate 0.083% among 340,000; in the data active = inhibition mostly above about 23%, no sharp cut-off; inactive = mostly below about 18%;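 note: 0% = cells with DMSO and 100% = no-cell wells with DMSO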
# OPRM1-D1 ag cf = agonists of MOR-DOR heterodimerization, confirmation, cell-based, luminescence | shares compounds with OPRM1-OPRD1 ag | cells, luminescence complementation | activation, % at 9.3 µM | hit rate 45% among 830 | AID 504904, 2011;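 note: 0% = vehicle-treated cells and 100% = reference agonist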
# HTR5A ag ctr2 = HTR5A agonists in cells, counter-screen for OPRM1-OPRD1 heterodimer agonist project, cell-based, luminescence | activation, % at 9.3 µM | hit rate 8% among 830 | HTR5A agonist counterscreen | shares compounds with OPRM1-OPRD1 ag; in the data active = activation above about 17%;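 note: 0% = vehicle-treated cells and 100% = reference agonist response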
# Active calls of the source: *; i = inactive. Cut-off read from the data, not from the text of the source, unless noted: active = activation above about 18%; inactive = the rest.
SMILES,OPRM1-OPRD1 inv,OPRM1-OPRD1 ag,HTR5A ag ctr,HTR5A inv ctr,others
OCCN(CC#CC(O)(c1ccccc1)C1CCCC1)CCO (stereo not given),10,-2,6,-21,
CCCN1CCc2cccc3c2[C@H]1Cc1ccc(O)c(O)c1-3,-101,19*,4,-14,OPRM1-D1 ag cf=20*;HTR5A ag ctr2=3
CC(=O)OC1CCC2(C)C(CC(=O)C3C2CCC2(C)C(OC(C)=O)CCC32)C1 (stereo not given),2,0,3,-11,
Cc1ccc(-n2cc(CNC(C)Cc3cnccn3)c(-c3cccc(C)c3)n2)cc1 (stereo not given),-220,42*,1,-3,OPRM1-D1 ag cf=16;HTR5A ag ctr2=10
O=P(O)(O)Cc1ccccc1OP(=O)(c1ccccc1)c1ccccc1,15,-3,-2,2,
CC1=NCCc2c1[nH]c1ccccc21,-108,19*,5,-40,OPRM1-D1 ag cf=6;HTR5A ag ctr2=12
O=P1(NCCCn2cc[n+](Cc3nc4ccccc4[nH]3)c2)C=C(c2ccccc2)OC(c2ccccc2)=C1,23,-4,-6,15,
Cn1ncnc2c(=O)n(C)c(=O)nc1-2,-143,31*,20*,-3,
c1ccc(CNCCc2c[nH]c3ccccc23)cc1,-4,1,12,-19,
Cc1cc(-c2ccccc2)cc(C)[n+]1Cc1ccccc1,-299,53*,3,3,OPRM1-D1 ag cf=0;HTR5A ag ctr2=1
CC12CCC(O)CC1CCC1C2CCC2(C)C(C3=CC(=O)OC3)CCC12O (stereo not given),-405,93*,33*,-125,OPRM1-D1 ag cf=10;HTR5A ag ctr2=5
CCOC(=O)[C@]12Cc3cc(N(C)C)ccc3[C@H]1N(Cc1ccccc1)C(=O)c1ccccc12,11,-2,-1,-13,
CCOC(=O)C1(CCc2ccccc2)CCN(Cc2csc(C(C)=O)c2)CC1,-358,63*,5,-12,OPRM1-D1 ag cf=3;HTR5A ag ctr2=18*
COc1ccc2c(c1O)-c1c(OC)c(OC)cc3c1[C@H](C2)N(C)CC3,2,0,-4,-5,
O=C(CN1CC(c2ccccc2)CC1=O)Nc1cccc(F)c1 (stereo not given),1,0,0,1,
COC(=O)C1=C(c2ccc(S(C)(=O)=O)cc2)C[C@@H]2CC[C@H]1N2C(=O)N1CCC(C)CC1,13,-2,1,-18,
CC(=O)OC1CC(OC2C(O)CC(OC3C(O)CC(OC4CCC5(C)C(CCC6C5CC(O)C5(C)C(C7=CC(=O)OC7)CCC65O)C4)OC3C)OC2C)OC(C)C1OC1OC(CO)C(O)C(O)C1O (stereo not given),-373,69*,26*,-95,OPRM1-D1 ag cf=14;HTR5A ag ctr2=1
CC[N+](CC)(CC#CCO)CC#Cc1ccccc1,7,-1,2,-5,
COC1C(O)C(C)OC(OC2CCC3(C)C(CCC4C3C(O)CC3(C)C(C5=CC(=O)OC5)CCC43O)C2)C1O (stereo not given),-374,85*,31*,-120,OPRM1-D1 ag cf=28*;HTR5A ag ctr2=0
O=c1c2ccccc2nc(/C=C/c2ccccc2)n1-c1ccccc1O,-262,58*,-1,2,
CC12CC[C@H]3[C@@H](CCC4(O)C[C@H](O)CCC34/C=N/NC(=O)c3ccccc3[N+](=O)[O-])C1(O)CCC2C1=CC(=O)OC1 (stereo not given in full),-96,21*,11*,-38,OPRM1-D1 ag cf=3;HTR5A ag ctr2=10
CC(C)C12CN3CCN(CC(C3)/C1=N\O)C2,13,-2,12*,-12,
O=c1[nH]c(=O)n(Cc2ccccc2)c(O)c1C=NCCN1CCOCC1,24,-5,-3,27,
CCN(CC)CC(O)c1ccc(C2CCCC2)cc1 (stereo not given),-2,0,-3,11,
COC(=O)c1ccc(N=C(c2ccccc2)c2c(O)n(C)c(=O)n(C)c2=O)cc1,13,-3,0,23,
C[C@H]1CCC[C@@H](O)CCC/C=C/c2cc(O)cc(O)c2C(=O)O1,2,0,-2,-4,
Cc1cccc(CCNCc2cc3cc(C)cc(C)c3[nH]c2=O)c1,14,-3,4,-13,
CC[C@H](OC(C)=O)C(C[C@H](C)N(C)C)(c1ccccc1)c1ccccc1,i,221*,-2,4,OPRM1-D1 ag cf=2;HTR5A ag ctr2=52*
COc1ccc2c(c1)NP(=S)(Oc1ccccc1)N2 (stereo not given),-4,1,9.4*,-33,
COc1ccc(C(=O)C2CCCN(CCO)C2)c(C)c1 (stereo not given),-10,2,4,-12,

# Screens: PubChem BioAssay, The Scripps Research Institute Molecular Screening Center
